According to PubChem BioAssay (NCATS):
Records with an inconclusive call do not appear. Entries that show only a call come without a potency. A number with no mark means an inactive call. Activity calls are given as the source filed them. Calls come from the whole dose curve; as a rule, active = well fitted inhibition curve with a large enough effect; inconclusive = small, poorly fitted or top-dose-only effect; inactive = flat fitted curve, though single readings scatter.

Tests used:
[1] = target: Glutathione peroxidase 1 (Homo sapiens) (UniProt P07203); assay: Primary qHTS Assay for Inhibitors of Recombinant Selenoprotein Glutathione Peroxidase 1 (GPX1) (AID 1845191); note: nearly all actives have a fitted effect of over 65% in size
Chain of Glutathione peroxidase 1 (Homo sapiens) (P07203 whole entry, looked up): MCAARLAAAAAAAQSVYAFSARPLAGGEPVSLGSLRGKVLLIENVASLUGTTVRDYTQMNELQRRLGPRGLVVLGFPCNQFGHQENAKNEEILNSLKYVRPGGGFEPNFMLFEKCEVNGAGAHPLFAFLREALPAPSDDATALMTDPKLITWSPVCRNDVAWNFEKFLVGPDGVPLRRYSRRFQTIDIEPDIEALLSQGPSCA
In short: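 GR-coupled assay: compounds preincubated 30 min at room temperature with GPX1, then reaction started with CHP; final 10 nM GPX1, 1 mM GSH, 0.5 mM CHP, 0.5 mM NADPH, 100 nM GR, 0.01% BSA, pH 7.5 Tris buffer. NADPH fluorescence (340/450 nm) read at 0 and 15 min.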

[2] = target: Phospholipid hydroperoxide glutathione peroxidase GPX4 (Homo sapiens) (UniProt P36969); assay: Primary qHTS Assay for Inhibitors of Recombinant Selenoprotein Glutathione Peroxidase 4 (GPX4) (AID 1845192); note: nearly all actives have a fitted effect of over 65% in size; note: potency is the fitted concentration of half-maximal effect
Chain of Phospholipid hydroperoxide glutathione peroxidase GPX4 (Homo sapiens) (P36969 whole entry, looked up): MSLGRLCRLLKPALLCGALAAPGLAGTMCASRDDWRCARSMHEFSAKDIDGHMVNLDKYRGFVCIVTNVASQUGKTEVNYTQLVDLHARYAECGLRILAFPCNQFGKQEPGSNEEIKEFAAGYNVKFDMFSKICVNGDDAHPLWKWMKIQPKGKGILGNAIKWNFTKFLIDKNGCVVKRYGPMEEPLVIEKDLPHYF
In short: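 GR-coupled assay: recombinant GPX4 preincubated 30 min with compound at room temperature; final 200 nM GPX4, 1 mM GSH, 0.5 mM cumene hydroperoxide, 0.5 mM NADPH, 100 nM GR, 0.01% BSA, pH 7.5 Tris. NADPH fluorescence (340/450 nm) read at 0 and 15 min.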

[3] = qHTS profiling for inhibitors of Plasmodium falciparum proliferation (AID 504749); note: nearly all actives have a fitted effect of over 60% in size; note: potency is the fitted concentration of half-maximal effect; details: P. falciparum in erythrocytes, SYBR Green DNA, 72 h
In short: (§1)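 Readout was DNA-dye fluorescence from lysed cultures, ex 485/em 535 nm. Parasitized red cells had grown 72 h with compound; data scaled between 0.29 uM artemisinin and DMSO wells and corrected using vehicle-only plates.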

3D7 = assay: as above; details: P. falciparum in erythrocytes, SYBR Green DNA, 72 h; series mostly up to 28.7 µM
In short: as §1

7G8 = assay: as above; details: P. falciparum in erythrocytes, SYBR Green DNA, 72 h; series mostly up to 28.7 µM
In short: as §1

AA1029 = assay: as above; details: P. falciparum in erythrocytes, SYBR Green DNA, 72 h; series mostly up to 28.7 µM
In short: as §1

[4] = at 28.7 µM (top of the series), parasite line A
[5] = at 28.7 µM (top of the series), parasite line B
[6] = at 12.8 µM (top of the series), parasite line A
[7] = at 12.8 µM (top of the series), parasite line B

SMILES	Potency [1]	Potency [2]	activity, negative = inhibition [3, 4] [%]	activity, negative = inhibition [3, 5] [%]	Potency (3D7)	Potency (7G8)	Potency (AA1029)	activity, negative = inhibition [3, 6] [%]	activity, negative = inhibition [3, 7] [%]	outcome [1]	outcome [2]
NC(=O)CC[C@@H](N)C(=O)O	inactive	inactive	3.38	6.23	inactive	inactive	inactive				
CCCCCCCCCCCCCCCCC(C(=O)O)C(O)(CC(=O)O)C(=O)O (centres undefined)	inactive	4.47 µM (active)	13.1	1.49	inactive	inactive	inactive				
O=C(O)CNC(=O)c1ccccc1I	inactive	inactive	6.37	11.3	inactive	inactive	inactive				
CC(=O)NS(=O)(=O)c1ccc(N)cc1	inactive	inactive	6.18	10.5	inactive	inactive	inactive				
NC(=O)c1ccc([N+](=O)[O-])cc1Cl	inactive	inactive	-8.53	6.47	inactive	8.91 µM (active)	inactive				
NC(N)=NS(=O)(=O)c1ccc(N)cc1	inactive	inactive			inactive	inactive	inactive	8.93	8.43		
CCCNC(C)(C)COC(=O)c1ccccc1	inactive	inactive	-2.07	9.96	inactive	inactive	inactive				
CCc1cccc(CC)c1NC(=O)CN(CC(=O)O)CC(=O)O	inactive	inactive			inactive	inactive	inactive	1.37	6.7		
CN/C(=C\[N+](=O)[O-])NCCSCc1csc(CN(C)C)n1	inactive	inactive			inactive	inactive	inactive	4.23	7.76		
CC(=O)OCC(COC(C)=O)OC(C)=O	inactive	inactive	4.58	8.38	inactive	inactive	inactive				
NC(N)=NCCN1CCCCCCC1					inactive	inactive	inactive	4.56	10.2	inactive [at 0.4 µM]	inactive [at 0.409 µM]
CC(C(=O)O)c1ccc2c(c1)Cc1cccnc1O2 (centres undefined)	inactive	inactive	5.68	-1.86	inactive	inactive	inactive				
